Compound activity as filed in PubChem.
MCF10A rerep: inducers of DNA re-replication in MCF 10A breast cells | actives 2.9% (n = 350,000) | AID 624296 | Potency, µM (doses to about 46.1 µM), for inactives: top-dose activity, positive = re-replication, hits mostly activators | MCF 10A DNA re-replication, Hoechst nuclear intensity, 48 h; note: % of control where 0% means no effect; nearly all actives have a fitted effect of over 50% in size
KB-V1 MDR tox: KB-V1 MDR subline cytotoxicity; Potency, µM (titrated, usually from 46.1 µM), usual class: cytotoxic; KB-V1 MDR cells viability, CellTiter-Glo, 72 h; actives 3.4% (n = 400,000); note: % is set by controls: 0 for no effect and ±100 for the full control effect; nearly all actives have a fitted effect of over 60% in size
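Following 72 h at 37 degrees C with compound, KB-V1 cell viability was read by CellTiter-Glo luminescence, medium being phenol-red-free DMEM plus 10% FBS; concentration-response parameters came from normalized, curve-fitted qHTS data.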
HT1080 IDH1KD tx: toxicity to HT-1080 IDH1 knockdown cells (counter line); HT-1080 IDH1 knockdown viability, ATP luminescence, 48 h; Potency, µM (top dose mostly 46.1 µM), without a hit: at the highest dose activity, negative = toxicity, hits mostly cytotoxic; actives 2% (n = 360,000); AID 686971;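 note: 0% = DMSO wells and -100% = cell-free medium wells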
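HT-1080-IDH1KD cells (IDH1 knocked down), 750/well in RPMI with 5% FBS, treated with compound 48 h at 37 degrees C. Viability by CellTiter-Glo luminescence, normalised to DMSO and no-cell wells; concentration-response curves classed.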
SW480 rereplic: induces DNA re-replication in SW480 colon adenocarcinoma cells; Potency, µM (top dose mostly 46.1 µM), for inactives: at the highest dose re-replication activation, usual class: activators; AID 624297; actives 1.8% (n = 340,000); SW480 DNA re-replication, Hoechst DNA content imaging, 48 h; note: % of control where 0% means no effect; nearly all actives have a fitted effect of over 55% in size
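250 cells/well; 23 nL cpd via pin tool; 48 hr, 37 C, 5% CO2; Hoechst 40 min; imager read of total nuclear intensity, ex 405/em 500-530 nm.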
HT1080-NT tox: kills 2HG-producing HT-1080-NT fibrosarcoma cells | HT-1080-NT fibrosarcoma viability, CellTiter-Glo ATP luminescence, 48 h | Potency, µM (titrated, usually from 46.1 µM), without a hit: top-dose activity, negative = less viability, actives largely listed as cytotoxic | actives 1.6% (n = 360,000) | AID 686970;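 note: NT is the 2HG producing partner of a matched IDH1 knockdown line; 0% = DMSO-treated cells and -100% = media-only wells without cells; nearly all actives have a fitted effect of over 55% in size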
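Viability by CellTiter-Glo luminescence after 48 h compound exposure at 37C of HT-1080-NT cells (750/well, RPMI, 5% FBS). % activity scaled between DMSO wells and medium-only wells, then curve-fitted and categorized by curve class.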
KB-3-1 cytotox: KB-3-1 parental cell cytotoxicity. Potency, µM (doses to about 46.1 µM), most hits filed as cytotoxic. actives 1.4% (n = 400,000). KB-3-1 viability, CellTiter-Glo ATP luminescence, 72 h; note: % is set by controls: 0 for no effect and ±100 for the full control effect; nearly all actives have a fitted effect of over 60% in size
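Cells are dispensed, compounds pinned in, plates held at 37 °C for 72 h, then CellTiter-Glo is added and luminescence read after 10 minutes. Cell line: parental KB-3-1 in phenol-red-free DMEM, 10% FBS.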
An asterisk follows results filed as active; i = inactive; u = inconclusive; x = not tested or not shown. Rows were chosen to be rich in hits. Some 8% of all compounds tested hit in one or more screens of this group. Calls come from the whole dose curve; as a rule, active = well fitted curve in the direction sought with a large enough effect; inconclusive = small, poorly fitted or top-dose-only effect, or another doubt; inactive = no such curve, though single readings can be large; an effect the other way counts as inactive or inconclusive. Potency is the fitted concentration of half-maximal effect.

SMILES	MCF10A rerep	KB-V1 MDR tox	HT1080 IDH1KD tx	SW480 rereplic	HT1080-NT tox	KB-3-1 cytotox
O=C(CSc1nnnn1-c1ccc2c(c1)OCO2)NCc1cccs1	7%	i	-2%	-2%	-8%	i
O=C(CCN1C(=O)/C(=C\c2ccccc2)SC1=S)N1CCCCC1	u	i	u	1%	-1%	u
COc1cccc(C2CNC3(CCCC(C)C3)c3[nH]c4ccccc4c32)c1OC (stereo not drawn)	18µM*	u	u	95%	u	i
Fc1cccc2sc(Nc3nc4cc5c(cc4s3)OCO5)nc12	10µM*	i	u	-10%	u	i
NC(=O)c1nsc(C(=O)N(c2ccccc2)C(C(=O)NC2CCCC2)c2ccc3ncccc3c2)c1N (stereo not drawn)	21µM*	i	-17%	18%	-5%	i
Cc1c(C(=O)O)[nH]c2ccc([N+](=O)[O-])cc12	-5%	i	13%	-9%	0%	i
CN1CCN(NC(=O)c2cc(-c3cccc(Cl)c3)nc3ccccc23)CC1	1%	i	u	6%	16µM*	i
CC(=O)Nc1ccc(NC(=O)C2CCN(S(=O)(=O)c3ccc4c(c3)OCCO4)CC2)cc1	13%	i	-1%	-6%	-10%	i
O=C(Nc1ccc2c(c1)OCCO2)C1CCN(S(=O)(=O)c2cccs2)CC1	10%	15µM*	22%	-1%	-1%	i
COc1ccc(Nc2ncnc3c2cnn3Cc2ccccc2)cc1OC	15%	18µM*	u	5%	u	i
Cc1cc(C(=O)NC2CC(C)(C)Cc3c2cnn3-c2ccccc2)n(C)n1 (stereo not drawn)	-2%	x	-13%	3%	1%	x
Cc1nc2ncccn2c1-c1csc(Nc2ccccc2)n1	11%	i	-10%	-8%	0%	i
COc1ccc(N2CCN(C(=O)c3cc(=O)[nH]c4ccccc34)CC2)cc1	-3%	i	0%	0%	3%	i
Cc1ccc2nc(-c3ccc(F)cc3)c(Cc3cccc(Cl)c3)n2c1	x	u	u	x	u	i
Cc1cccc(NC(=O)c2ccc(NCC3CCCO3)c([N+](=O)[O-])c2)c1 (stereo not drawn)	-5%	4.1µM*	16%	-59%	18%	i
CSc1ccccc1NC(=O)CSCc1ccc(Br)cc1	10%	21µM*	16%	-5%	8%	i
Cc1ccccc1OCc1nc2ccccc2c(=O)n1/N=C/c1cn[nH]c1-c1ccccc1	u	13µM*	u	u	u	u
CCOC(=O)C(NCc1ccc2c(c1)OCO2)(NC(=O)CC)C(F)(F)F (stereo not drawn)	1%	i	15%	1%	18%	i
O=C(CCc1nc(-c2ccccc2)no1)NC1CCCCC1	-4%	21µM*	-10%	-13%	-1%	i
O=C1c2ccccc2C(=O)N1CC(O)Cn1nnc2ccccc21 (stereo not drawn)	8%	i	4%	-22%	-1%	i
COc1ccc(C(C)=O)cc1CN1C(=O)NC(c2ccccc2)(c2ccccc2)C1=O	0%	i	-4%	16%	-6%	i
CSC1=NSC2=NC(=O)/C(=C\c3cccs3)C(=N)N12	u	4.6µM*	-24%	-13%	-21%	u
O=[N+]([O-])c1cc(/C=N/O)ccc1N1CCCC1	-7%	u	-14%	12%	-10%	u
